The nature of assay [1]: qHTS for Inhibitors of the Functional Ribonucleoprotein Complex (vRNP) of Lassa (LASV) Arenavirus: LASV Primary Screen - GLuc reporter signal (AID 1347082; calls by dose curve; tested in HEK293 reporter line; note: nearly all actives have a fitted effect of over 60% in size; note: potency is the fitted concentration of half-maximal effect; for activity change, negative = inhibition: % is set by controls: 0 for no effect and ±100 for the full control effect).
The nature of assay [2]: qHTS for Inhibitors of the Functional Ribonucleoprotein Complex (vRNP) of Lassa (LASV) Arenavirus: Viability assay - alamar blue signal for LASV Primary Screen (AID 1347083; calls by dose curve; tested in HEK293 reporter line; note: nearly all actives have a fitted effect of over 80% in size; note: potency is the fitted concentration of half-maximal effect).
Assay [3] is described as follows: qHTS for Inhibitors of the Functional Ribonucleoprotein Complex (vRNP) of Lymphocytic Choriomeningitis Arenaviruses (LCMV): Viability assay - alamar blue signal for LCMV Primary Screen (AID 1347085; calls by dose curve; tested in HEK293 reporter line; note: nearly all actives have a fitted effect of over 80% in size; note: potency is the fitted concentration of half-maximal effect).
Assay [4] has as its target Nucleoprotein (Lymphocytic choriomeningitis virus (strain Armstrong)) (UniProt P09992). Description: qHTS for Inhibitors of the Functional Ribonucleoprotein Complex (vRNP) of Lymphocytic Choriomeningitis Arenaviruses (LCMV): LCMV Primary Screen - GLuc reporter signal (AID 1347086; calls by dose curve; note: nearly all actives have a fitted effect of over 70% in size; note: potency is the fitted concentration of half-maximal effect; for activity change, negative = inhibition: % is set by controls: 0 for no effect and ±100 for the full control effect).
Assay [5] deals with Nuclear receptor subfamily 1 group I member 3 (Homo sapiens) (UniProt Q14994). Description: Primary qHTS for antagonist of constitutive androstane receptor (CAR) against the NCATS DSHEA and TCM libraries (AID 1794836). The method, boiled down: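 HepG2 cells stably carrying hCAR and a CYP2B6 luciferase reporter (2,500 cells/well) attached for 5 h, then received compounds with 48 uM CITCO for 24 h at 37C. ONE-Glo luminescence read antagonism; CellTiter-Fluor (405/540 nm) gave viability.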

Assay [6] is described as follows: KB-8-5-11 P-gp reporter qHTS against the NCATS DSHEA and TCM libraries (AID 1919977). Note: 0% is about no effect. In a few lines: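 CellTiter-Glo luminescence after ~72 h exposure at 37C gave viability of KB-8-5-11 cells, the P-gp-overexpressing subline. Substances were titrated; colchicine was omitted from assay medium.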
A short description of assay [7]: Primary qHTS to identify inhibitors of SARS-CoV-2 cell entry (AID 1645846; calls by dose curve; note: nearly all actives have a fitted effect of over 45% in size; note: potency is the fitted concentration of half-maximal effect). Particulars: activity change, negative = inhibition: at 57.1 µM (top of the series) unless noted. The method, boiled down:
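HEK293-ACE2 (Expi293F, stable hACE2), 1500 cells/well, o/n 37C; cpd 23 nL pin, 1 h; MLV-PP w/ SARS-CoV-2-S (Wuhan-Hu-1, Δ19 C-term); 48 h 37C; Bright-Glo luminescence; normalized vs S-PP and bald PP.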

A short description of assay [8]: qHTS for differential inhibitors of proliferation of Plasmodium falciparum line GB4 (AID 1816).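 Note: potency is the fitted concentration of half-maximal effect; parasite growth measured after 72 h incubation.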 The conditions noted are these: Potency: Plasmodium falciparum GB4 proliferation inhibition.
Assay [9] is described as follows: qHTS for differential inhibitors of proliferation of Plasmodium falciparum line W2 (AID 1883).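 Note: potency is the fitted concentration of half-maximal effect; parasites grown with compound for 72 h before lysis and staining.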 Particulars: Potency: Plasmodium falciparum W2 proliferation inhibition.
The nature of assay [10]: qHTS for differential inhibitors of proliferation of Plasmodium falciparum line HB3 (AID 1886).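 Note: potency is the fitted concentration of half-maximal effect; parasites grown with compound for 72 h before SYBR Green readout.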 The conditions noted are these: Potency: Plasmodium falciparum HB3 proliferation inhibition.
Assay [11] can be described thus: Cytometry Cell-Based qHTS for Inhibitors of the mTORC1 Signaling Pathway in MEF cells (AID 2668). Note: potency is the fitted concentration of half-maximal effect. The method, boiled down: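 Read-out: phospho-rpS6 Ser235/236 immunofluorescence normalized to propidium iodide intensity, scored as % active cells against a rapamycin (7.5 nM) threshold. Cells: Tsc2-/-, p53-/- MEFs stably expressing WT Tsc2, compound-treated 24 hrs at 37 degree Celsius.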

Assay [12] in a line: Validation screen for inhibitors of Lassa infection (AID 463096; calls by dose curve; note: % is set by controls: 0 for no effect and ±100 for the full control effect).
A short description of assay [13]: Validation screen for small molecules that induce DNA re-replication in MCF 10A normal breast cells (AID 463097). Note: potency is the fitted concentration of half-maximal effect; nearly all actives have a fitted effect of over 60% in size. The method, boiled down: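 250 MCF 10A cells/well; compound pin-transferred; 48 hr, 37 C, 5% CO2; Hoechst 40 min; imaged 405/500-530 nm. Hits = more high-intensity nuclei.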
The target of assay [14] is M-phase phosphoprotein 8 (Homo sapiens) (UniProt Q99549). Description: qHTS Validation Assay for Inhibitors for MPP8 Chromodomain Interactions with Methylated Histone Tails (AID 488949).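 Note: AlphaScreen signal from MPP8 chromodomain bound to biotinylated H3K9me3 peptide; top concentration of the series differs between compounds; % is set by controls: 0 for no effect and ±100 for the full control effect; nearly all actives have a fitted effect of over 55% in size.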 The method, boiled down:
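AlphaScreen read-out: streptavidin donor and nickel chelate acceptor beads (final 10 ug/mL), 30 min in the dark at RT. Complex of 50 nM MPP8 and 50 nM b-H3(1-18)K9me3 peptide had been exposed to compounds for 30 min beforehand.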

A short description of assay [15]: Validation screen for small molecules that induce DNA re-replication in SW480 colon adenocarcinoma cells (AID 504364). Note: potency is the fitted concentration of half-maximal effect. The method, boiled down: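 Hoechst-stained SW480 nuclei, imaged at 405 nm excitation after 48 hr compound exposure, were counted for elevated DNA content as the re-replication signal.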
Assay [16] is described as follows: Inducers of the Endoplasmic Reticulum Stress Response (ERSR) in human glioma: Validation (AID 504836). Note: 0% is about no effect. The method, boiled down: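 Stably transfected U87-MG human glioma cells carrying a GRP78-based luminescent sensor were seeded at 1000 cells/well, pin-dosed with compounds and incubated 16 h. Luciferase reagent was then added, and end-point luminescence was read after 10 min at room temperature.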

In assay [17] the target is Ubiquitin carboxyl-terminal hydrolase 1 (Homo sapiens) (UniProt O94782). Description: Inhibitors of USP1/UAF1: Pilot qHTS (AID 504865).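 Note: rhodamine fluorescence freed from ubiquitin-rhodamine substrate followed over time; top concentration of the series differs between compounds; % is set by controls: 0 for no effect and ±100 for the full control effect; nearly all actives have a fitted effect of over 35% in size.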 In a few lines:
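1nM USP1/UAF1 + cpd, 15 min RT; start w/ Ub-Rho 150nM final; kinetic FL 480/540 nm, 6 reads q60 s. Buffer 50mM HEPES pH 7.8, 0.5mM EDTA, 1mM TCEP, 0.01% Tween-20, 0.1 mg/ml BSA.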

In assay [18] the target is Glutaminase kidney isoform, mitochondrial (Homo sapiens) (UniProt O94925). Description: qHTS for Inhibitors of Glutaminase (GLS): LOPAC Validation (AID 624146).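 Note: glutamate product detected by oxidase and peroxidase coupled Amplex red fluorescence gain; % is set by controls: 0 for no effect and ±100 for the full control effect; nearly all actives have a fitted effect of over 60% in size.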 The method, boiled down:
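Enzyme dispensed in phosphate buffer (45 mM, pH 8.2, 0.02% Tween-20), compounds pinned in, then 1 mM L-glutamine solution and the glutamate oxidase–HRP–Amplex Red mix added; fluorescence read immediately and again after 30 min at room temperature.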

Assay [19] is described as follows: qHTS of Trypanosoma Brucei Inhibitors: LOPAC Validation (AID 624147). Note: 0% is about no effect. In a few lines: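 Activity of T. brucei pyruvate kinase was followed by Kinase-Glo Plus luminescence after the enzyme reacted 45 min at room temperature with 130 uM ADP (final) and substrate. Test compounds were added before ADP at multiple concentrations.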

SMILES strings stand for the structures. Inconclusive results are not listed. Active and inactive are the calls of the source. Unless noted, calls come from the whole dose curve; as a rule, active = well fitted curve in the direction sought with a large enough effect; inconclusive = small, poorly fitted or top-dose-only effect, or another doubt; inactive = no such curve, though single readings can be large; an effect the other way counts as inactive or inconclusive.

Sequence of Nucleoprotein (Lymphocytic choriomeningitis virus (strain Armstrong)) (P09992 whole entry, looked up): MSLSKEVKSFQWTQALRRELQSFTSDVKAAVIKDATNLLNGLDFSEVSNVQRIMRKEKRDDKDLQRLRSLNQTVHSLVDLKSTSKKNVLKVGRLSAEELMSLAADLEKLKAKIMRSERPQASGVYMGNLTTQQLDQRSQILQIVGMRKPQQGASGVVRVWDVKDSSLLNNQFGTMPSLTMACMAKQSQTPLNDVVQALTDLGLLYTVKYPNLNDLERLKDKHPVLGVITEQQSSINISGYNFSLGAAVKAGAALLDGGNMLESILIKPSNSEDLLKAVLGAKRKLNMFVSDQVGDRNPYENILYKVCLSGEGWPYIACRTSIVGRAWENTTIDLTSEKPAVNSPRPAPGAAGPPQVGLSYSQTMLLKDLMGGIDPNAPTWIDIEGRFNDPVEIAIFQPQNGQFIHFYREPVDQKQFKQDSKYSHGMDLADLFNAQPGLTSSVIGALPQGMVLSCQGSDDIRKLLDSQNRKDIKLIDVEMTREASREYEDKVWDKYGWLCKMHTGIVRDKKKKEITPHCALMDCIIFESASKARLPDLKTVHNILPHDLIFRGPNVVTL
Sequence of Nuclear receptor subfamily 1 group I member 3 (Homo sapiens) (Q14994 whole entry, looked up): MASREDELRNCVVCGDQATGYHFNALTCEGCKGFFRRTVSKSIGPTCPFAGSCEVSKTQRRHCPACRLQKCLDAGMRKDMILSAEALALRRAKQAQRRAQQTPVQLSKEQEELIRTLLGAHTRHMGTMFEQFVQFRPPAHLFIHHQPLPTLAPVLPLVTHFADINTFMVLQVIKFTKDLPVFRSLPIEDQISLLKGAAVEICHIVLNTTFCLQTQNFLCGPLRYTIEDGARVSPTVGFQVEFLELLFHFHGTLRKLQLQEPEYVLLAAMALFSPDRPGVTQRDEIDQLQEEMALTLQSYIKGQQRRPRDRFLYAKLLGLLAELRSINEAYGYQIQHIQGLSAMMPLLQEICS
Sequence of Ubiquitin carboxyl-terminal hydrolase 1 (Homo sapiens) (O94782 whole entry, looked up): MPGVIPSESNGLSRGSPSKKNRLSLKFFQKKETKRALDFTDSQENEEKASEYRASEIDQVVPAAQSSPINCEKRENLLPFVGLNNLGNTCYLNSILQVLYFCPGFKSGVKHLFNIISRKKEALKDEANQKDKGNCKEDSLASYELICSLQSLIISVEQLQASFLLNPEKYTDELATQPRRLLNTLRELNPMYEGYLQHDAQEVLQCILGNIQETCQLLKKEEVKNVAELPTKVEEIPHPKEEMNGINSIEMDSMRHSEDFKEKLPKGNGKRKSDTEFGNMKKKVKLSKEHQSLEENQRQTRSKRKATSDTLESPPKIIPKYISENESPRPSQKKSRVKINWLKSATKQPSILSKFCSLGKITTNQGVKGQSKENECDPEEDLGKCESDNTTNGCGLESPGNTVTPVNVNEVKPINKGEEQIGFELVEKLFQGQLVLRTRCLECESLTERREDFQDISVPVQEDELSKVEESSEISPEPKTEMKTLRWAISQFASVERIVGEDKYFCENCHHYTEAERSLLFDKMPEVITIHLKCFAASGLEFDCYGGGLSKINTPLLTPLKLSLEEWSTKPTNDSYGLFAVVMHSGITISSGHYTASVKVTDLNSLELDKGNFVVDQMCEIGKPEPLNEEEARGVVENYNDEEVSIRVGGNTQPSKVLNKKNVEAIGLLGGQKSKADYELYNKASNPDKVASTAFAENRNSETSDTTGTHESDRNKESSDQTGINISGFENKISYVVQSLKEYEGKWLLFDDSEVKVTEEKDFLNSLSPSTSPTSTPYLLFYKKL
Sequence of M-phase phosphoprotein 8 (Homo sapiens) (Q99549 whole entry, looked up): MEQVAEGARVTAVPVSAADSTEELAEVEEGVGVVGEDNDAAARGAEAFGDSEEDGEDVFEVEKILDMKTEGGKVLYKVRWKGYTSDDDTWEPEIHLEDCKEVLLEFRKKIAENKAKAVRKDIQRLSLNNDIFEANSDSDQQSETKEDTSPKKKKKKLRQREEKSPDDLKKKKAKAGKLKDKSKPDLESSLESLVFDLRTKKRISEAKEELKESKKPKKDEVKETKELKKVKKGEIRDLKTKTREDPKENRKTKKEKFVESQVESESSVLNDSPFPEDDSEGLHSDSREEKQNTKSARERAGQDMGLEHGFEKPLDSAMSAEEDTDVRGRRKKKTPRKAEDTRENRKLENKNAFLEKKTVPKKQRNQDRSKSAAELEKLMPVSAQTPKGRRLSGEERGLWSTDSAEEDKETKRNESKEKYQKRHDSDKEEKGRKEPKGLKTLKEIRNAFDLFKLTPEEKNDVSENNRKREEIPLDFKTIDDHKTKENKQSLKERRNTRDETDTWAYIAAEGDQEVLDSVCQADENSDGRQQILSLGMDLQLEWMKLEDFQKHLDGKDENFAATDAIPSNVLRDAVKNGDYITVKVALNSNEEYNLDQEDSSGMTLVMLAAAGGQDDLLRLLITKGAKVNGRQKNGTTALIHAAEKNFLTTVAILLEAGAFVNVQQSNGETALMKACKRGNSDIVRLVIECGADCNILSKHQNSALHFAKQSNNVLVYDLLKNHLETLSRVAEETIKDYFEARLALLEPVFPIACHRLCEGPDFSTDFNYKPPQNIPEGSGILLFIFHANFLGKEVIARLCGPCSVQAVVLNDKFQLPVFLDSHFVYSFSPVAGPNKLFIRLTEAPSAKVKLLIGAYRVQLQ
Sequence of Glutaminase kidney isoform, mitochondrial (Homo sapiens) (O94925 whole entry, looked up, canonical isoform): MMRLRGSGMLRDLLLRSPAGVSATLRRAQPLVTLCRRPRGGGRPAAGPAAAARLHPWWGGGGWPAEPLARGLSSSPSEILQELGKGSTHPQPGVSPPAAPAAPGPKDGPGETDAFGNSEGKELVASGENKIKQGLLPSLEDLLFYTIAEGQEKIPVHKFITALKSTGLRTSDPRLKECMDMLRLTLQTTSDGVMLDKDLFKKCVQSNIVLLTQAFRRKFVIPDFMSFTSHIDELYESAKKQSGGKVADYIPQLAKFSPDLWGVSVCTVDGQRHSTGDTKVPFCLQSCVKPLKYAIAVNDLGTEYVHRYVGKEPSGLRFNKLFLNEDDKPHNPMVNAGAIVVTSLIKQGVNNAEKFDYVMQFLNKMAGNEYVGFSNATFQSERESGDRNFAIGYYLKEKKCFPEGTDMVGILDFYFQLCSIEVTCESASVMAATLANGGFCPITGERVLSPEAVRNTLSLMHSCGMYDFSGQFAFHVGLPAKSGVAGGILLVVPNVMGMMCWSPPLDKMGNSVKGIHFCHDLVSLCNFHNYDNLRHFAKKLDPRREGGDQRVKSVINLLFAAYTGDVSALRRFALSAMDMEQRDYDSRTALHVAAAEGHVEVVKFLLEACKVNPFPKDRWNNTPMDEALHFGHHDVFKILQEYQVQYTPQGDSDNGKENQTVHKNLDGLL

Regarding `CCCCCCCCCC=O`, the Potency entry in assay [1], in [2], in [3], in [4] and in [5] was “inactive” each time. In [6], the result was inactive.

Consider `CCCCCCCCCCCCCC(=O)OCC(O)CO` (stereo not drawn), for which the Potency entry in assay [1], in assay [2], in assay [3], in assay [4] and in [5] was “inactive” in each case. Besides, the result in assay [6] was inactive.

For the molecule `O=C(O)c1ccccc1`, the Potency entry in assay [1], in assay [2], in [3] and in [4] was “inactive” in each case. Further, the molecule was called inactive in assay [6].

For the molecule `CC1(C)CC(=O)c2c(C(F)(F)F)nn(-c3ccc(C(N)=O)c(NC4CCC(O)CC4)c3)c2C1` (stereo not drawn), the Potency was 1090 nM (active) in assay [1], 611 nM (active) in assay [2], 769 nM (active) in [3] and 273 nM (active) in assay [4]. Moreover, the activity change, negative = inhibition in assay [7] is -89.6%.

In the case of `CN1CCN(Cc2ccc(NC(=O)Nc3ccc(Oc4cc(NC(=O)C5CC5)ncn4)cc3)cc2C(F)(F)F)CC1`, the Potency in assay [1] was 2430 nM (active); in [2], 1530 nM (active); in assay [3], 968 nM (active); in [4] it was 1720 nM (active); in [7], 1000 nM (active).

For `COC[C@H](NC(=O)c1cnc(C)s1)C(=O)N[C@@H](COC)C(=O)N[C@@H](Cc1ccccc1)C(=O)[C@@]1(C)CO1`, the Potency in assay [1] was 273 nM (active); in assay [2], 685 nM (active); in [3], 685 nM (active); in assay [4], 769 nM (active). For the same molecule, in [7], the activity change, negative = inhibition is -97.7%.

Consider `O=[N+]([O-])c1ccc(Nc2ccccc2-c2ccccc2)c2nonc12`, for which the Potency entry in assay [1], in assay [2], in [3] and in assay [4] was “inactive” throughout. The Potency in assay [7] is 7940 nM (active).

Regarding `COc1cc([C@@H]2c3cc4c(cc3[C@H](O)C3COC(=O)[C@@H]32)OCO4)cc(OC)c1OC` (stereo partly drawn), the Potency is 12600 nM (active) in assay [8]; 11200 nM (active) in assay [9]; 15800 nM (active) in assay [10]; 46.5 nM (active) in assay [11]; 35.5 nM (active) in assay [13]; 32.6 nM (active) in assay [15]. For the same molecule, the Potency result in assay [12], in assay [14], in [17], in [1], in [2] and in assay [3] was “inactive” throughout. Further, the Potency result in assay [4] is “inactive”. The result in assay [16], in assay [18] and in assay [19] was inactive.

Source of the values: PubChem BioAssay (NCATS).
